Compound activity (PubChem BioAssay)
Rows were chosen to be rich in hits. Some 14% of all compounds tested hit in one or more screens of this group.
USP8 block = human USP8 deubiquitinase inhibition; purified USP8, Ub-rhodamine cleavage fluorescence, 30 min; 47,000 compounds, 4.2% hits; inhibition, % at 20 µM; AID 1645853
Target sequence (P40818 whole entry, looked up): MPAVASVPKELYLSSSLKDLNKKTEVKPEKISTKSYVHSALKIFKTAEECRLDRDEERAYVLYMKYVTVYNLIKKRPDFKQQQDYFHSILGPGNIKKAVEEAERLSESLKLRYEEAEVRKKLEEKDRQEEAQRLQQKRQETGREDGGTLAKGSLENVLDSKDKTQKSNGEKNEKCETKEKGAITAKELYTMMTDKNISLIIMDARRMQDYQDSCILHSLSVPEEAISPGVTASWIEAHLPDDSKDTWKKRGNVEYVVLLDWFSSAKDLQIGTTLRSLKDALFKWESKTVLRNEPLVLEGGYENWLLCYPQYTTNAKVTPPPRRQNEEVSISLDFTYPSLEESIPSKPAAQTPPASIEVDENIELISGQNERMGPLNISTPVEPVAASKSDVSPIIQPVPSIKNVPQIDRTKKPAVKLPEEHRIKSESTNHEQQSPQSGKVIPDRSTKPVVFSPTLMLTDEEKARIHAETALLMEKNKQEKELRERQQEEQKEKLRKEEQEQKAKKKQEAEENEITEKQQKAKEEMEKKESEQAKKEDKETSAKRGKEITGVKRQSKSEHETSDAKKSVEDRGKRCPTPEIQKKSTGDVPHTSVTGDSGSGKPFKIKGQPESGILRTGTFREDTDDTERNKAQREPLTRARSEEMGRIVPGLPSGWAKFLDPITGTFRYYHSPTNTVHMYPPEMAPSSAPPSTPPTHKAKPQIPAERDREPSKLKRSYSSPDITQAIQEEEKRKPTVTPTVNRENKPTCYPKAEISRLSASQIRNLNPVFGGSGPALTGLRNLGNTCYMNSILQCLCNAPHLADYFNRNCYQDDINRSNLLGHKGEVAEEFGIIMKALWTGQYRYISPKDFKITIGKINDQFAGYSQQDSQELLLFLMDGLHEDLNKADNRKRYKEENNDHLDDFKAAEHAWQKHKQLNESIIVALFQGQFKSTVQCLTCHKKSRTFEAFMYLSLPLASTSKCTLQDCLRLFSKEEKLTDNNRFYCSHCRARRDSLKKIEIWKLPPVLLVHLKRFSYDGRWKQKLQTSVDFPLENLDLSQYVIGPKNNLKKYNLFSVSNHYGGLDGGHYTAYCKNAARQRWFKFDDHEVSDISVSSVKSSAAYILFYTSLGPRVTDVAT
USP28 block = blocks human USP28 ubiquitin-rhodamine cleavage; purified USP28, Ub-rhodamine cleavage fluorescence, 30 min; inhibition, % at 25 µM; 47,000 compounds, 3% hits; AID 1645857
USP17 block = human USP17-like deubiquitinase inhibition | A8MUK1 | purified USP17, Ub-rhodamine cleavage fluorescence, 3 h | inhibition, % at 50 µM | 47,000 compounds, 6.5% hits
USP30 inh = blocks human USP30 ubiquitin-rhodamine cleavage; purified USP30, Ub-rhodamine cleavage fluorescence; AID 1645860; Q70CQ3; inhibition, % at 25 µM; 47,000 compounds, 5.3% hits
Starred values were filed as active, the others as inactive; i = inactive; x = no result given. Rule as the data show it: active = inhibition above about 30%; inactive = the rest.

SMILES	USP8 block	USP28 block	USP17 block	USP30 inh
CCCN1CCN(c2ccc(C(=O)O)cc2NS(=O)(=O)c2ccccc2)CC1	74*	-8	0	-13
c1ccc(CNc2ccc(-c3ccccc3)nn2)cc1	57*	37*	28	45*
COCCCNc1nc(Nc2ccccc2)c2cnn(C)c2n1	15	13	0	10
O=C(c1ccco1)N1CCN=C1SCc1ccc([N+](=O)[O-])cc1	-51	61*	43*	53*
COc1ccc(C)cc1NC(=O)COc1ncnc2ccccc12	0	14	0	9
CC(CNC(=O)c1nc(-c2ccc3c(c2)OCC(=O)N3C)no1)c1ccccc1 (stereo not given)	26	39*	3	29
Cc1ccccc1C(=O)N1CCN(CCNC(=O)C(=O)Nc2ccc(Cl)cc2)CC1	13	13	15	42*
Cc1ccccc1Cn1ccc(NC(=O)c2noc(C)c2[N+](=O)[O-])n1	-81	75*	-9	8
CN1[C@@H](CCC(=O)N2CCOCC2)CNC(=O)[C@@H]2[C@H]1CCN2Cc1ccc(F)cc1	43*	18	-72	1
Cc1ccc(S(=O)(=O)Nc2c(O)c3ccccc3oc2=O)cc1C	19	0	3	18
O=C(NCc1nc(-c2ccc3c(c2)ncn3C2CCCC2)no1)c1ccccc1	5	4	-2	9
O=C(CO)N1C[C@H](Oc2ccccn2)[C@H]2C[C@@H]1CC[C@H]2N1CCOCC1	5	-9	-1	-9
CC(Sc1nc2ccccc2[nH]1)C(=O)NCc1ccc2c(c1)OCO2 (stereo not given)	-10	3	-6	6
COc1cccc(CNc2cc(C(C)C)nc3nc(-c4cccnc4)nn23)c1	6	14	35*	20
CC1(c2ncc(CNC(=O)c3ccn[nH]3)cn2)CCCCO1 (stereo not given)	-3	5	0	-3
O=C(CSc1ccc2nnc(-c3ccc(Cl)cc3)n2n1)c1ccccc1	-16	-1	12	14
CC(=O)Nc1nc2n(n1)C(c1ccccc1)CC(=O)N2 (stereo not given)	3	-2	-5	-4
N#Cc1ccc(NC(=O)Cc2ccc3c(c2)OCCO3)cc1	17	11	17	21
O=C(c1ccc(COc2cccc3ccccc23)o1)N1CCC(Cc2ccccc2)CC1	-11	0	68*	-83
CC(=O)c1cccc(NC(=O)c2ccc(-c3csc(C)n3)cc2)c1	0	21	53*	-50
O=C(Cn1ncc2c1-c1ccccc1OC2)Nc1ccc(F)c(Cl)c1	-4	13	-5	35*
COc1cccc(CN2CCc3nc(C(=O)N4CCCCC4)sc3CC2)c1	-12	-19	-14	-57
O=c1c2ccccc2c(-c2nc(-c3ccncc3)no2)cn1-c1ccccc1	-1	5	73*	7
CC1CCCN(C(=O)C2CCC3(CC2)CNC(=O)c2cc(Cl)ccc2O3)C1 (stereo not given)	-17	0	-1	-3
N#Cc1c[nH]n2c(=O)cc(Cc3ccccc3)nc12	0	0	1	-11
SMILES	USP8 block	USP28 block	USP17 block	USP30 inh
Cc1ccc(-c2nc(C)sc2CC(=O)Nc2ccc(F)cc2F)cc1	-15	4	-17	-15
CNC(=O)c1c2n(c3ncccc13)CC(C)N(S(=O)(=O)C1CC1)C2 (stereo not given)	20	8	11	5
Cc1ccc(NC(=O)c2nnn(CC(=O)Nc3cccc(C)c3C)c2N)cc1C	72*	27	27	38*
Cc1ccc(C)c(NC(=O)Cn2c(C)ncc(C(=O)NC3CCCC3)c2=O)c1	0	7	-5	9
O=C(OCC(=O)N1CCC(Cc2ccccc2)CC1)c1ccc(N2CCCC2=O)cc1	-1	43*	4	9
COc1ccc(-c2ccc(SCC(=O)Nc3ccc(F)cc3)nn2)cc1OC	83*	-17	17	21
Cc1cccc(NC(=O)Cn2c(C)ncc(C(=O)NC3CC3)c2=O)c1	0	11	12	14
CC(=O)Nc1ccc(NC(=O)N[C@H]2C[C@H]3CN(C)c4ccccc4CN3C2)cc1	3	31*	-2	-31
Cn1nccc1-c1cnc(CC2CCN(S(C)(=O)=O)CC2)cn1	4	3	5	-45
COc1cccc(-c2noc(C3CCCN3C(=O)Nc3ccccc3C)n2)c1 (stereo not given)	-10	-15	-12	3
CCCCCCCC/C=C\CCCCCCCC(=O)O	4	2	22	17
Cc1c(-c2nc(-c3ccccc3Cl)no2)nnn1-c1cccc(F)c1	28	27	36*	62*
COc1ccc(OCC(=O)NCCC2=CCCCC2)c([N+](=O)[O-])c1	-96	1	-2	10
COc1ccc(CNC(=O)CN2C(=O)CSc3cccn3-c3ccccc32)cc1	-160	5	-3	-7
Cc1ccc(S(=O)(=O)NCCc2nc(-c3ccccc3Cl)no2)cc1	1	0	2	-5
NC(=O)c1ccc(Oc2ccc(Cl)cc2)nc1	0	37*	32*	30
FC(F)(F)c1cccc(-n2nnnc2C(c2ccccc2Cl)N2CCOCC2)c1 (stereo not given)	1	0	0	15
O=C(Cn1c(=O)n(Cc2ccc3c(c2)OCO3)c(=O)c2ncccc21)NCc1ccco1	13	18	49*	-11
CCOc1ccc(NC(=O)COc2cccc3c2CCN(CC)C3=O)cc1	-5	75*	-1	-1
Cc1ccccc1-c1nc(CN(C)C(=O)Nc2cccc(C)c2C)c(C)o1	0	9	x	22
O=C(Cn1c(=O)n(CCC(=O)N2CC=C(c3ccccc3)CC2)c(=O)c2ccccc21)NCc1ccco1	51*	25	63*	28
Cc1ccc(NC(=O)c2cnc3c(c2)c(=O)n(C)c(=O)n3C)cc1	1	0	62*	19
CC1=C2[C@@H](CC3CCC[C@@H](C)[C@]3(C)[C@H]2O)OC1=O (stereo not given in full)	-2	0	0	-1
COc1ccc(-c2ocnc2C(=O)Nc2ccc(C)c(F)c2)cc1	-2	x	-2	x
COc1cccc(C(=O)N2CCCC(Cc3cc(-c4ccccc4)no3)(C(=O)N(C)C)C2)c1 (stereo not given)	-5	0	-4	7
Cc1sc2ccn(C)c(=O)c2c1C(=O)NC1CCCC1	94*	28	62*	3
COCCNC(=O)CN(Cc1ccc(OC)cc1)C(=O)CCC(=O)Nc1ccccn1	18	10	16	17
CCc1nc(CN2CCOC(C)(C(=O)N3CCOCC3)C2)c(C)[nH]1 (stereo not given)	10	6	7	30*
CCN1CCc2c(OCC(=O)Nc3cc(C(F)(F)F)ccc3Cl)cccc2C1=O	-55	33*	74*	98*
CCc1cnc(N2CCC3(CC2)OC(C(=O)NCC(C)C)Cn2ccnc23)nc1 (stereo not given)	-271	-70	-102	-249
